The values below come from PubChem BioAssay (NCI).

Compounds without any hit were thinned out: in the full panel of roughly 83,000, 20% have a hit.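 Negative percent growth values reflect cell death: -40 means 40% of the cells present at the start died, and -100 means all died.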 A number with no mark means an inactive call. Active and inactive are the calls of the source. Rule for the calls: active = growth percent below 10; inactive = the rest.

Some test systems named below: SR leukemia; RPMI-8226 leukemia; OVCAR-8 ovarian; OVCAR-5 ovarian; OVCAR-4 ovarian; SK-OV-3 ovarian; IGROV1 ovarian; OVCAR-3 ovarian; HS 578T breast; NCI/ADR-RES ovarian.
Holding throughout (test): NCI-60 one-dose screen, 48 h (100 = growth as untreated, 0 = no growth, -100 = all killed)
Holding throughout (conditions): 10 µM

As to `CCN(CC)c1ccc(/C=C/C2=[N+](C)c3ccccc3C2(C)C)c(C)c1`, the growth in the assay on SR leukemia is -14.6% (active); in the assay with RPMI-8226 leukemia, -25.7% (active); in the assay with OVCAR-8 ovarian, 8.1% (active); with OVCAR-5 ovarian, 30.6%; in the assay on OVCAR-4 ovarian, 18.4%; in the assay with SK-OV-3 ovarian, -6.99% (active). In addition, the growth in the assay with IGROV1 ovarian is 31.8%; in the assay on OVCAR-3 ovarian it was 8.86% (active); with HS 578T breast, 41.8%; in the assay on NCI/ADR-RES ovarian, 33.4%.

`CCCc1c(C)nc2scc(-c3ccc(Cl)cc3)n2c1=O`: the growth is 83.1% in the assay on SR leukemia; 96.4% in the assay with RPMI-8226 leukemia; 107% in the assay with OVCAR-8 ovarian; 104% with OVCAR-5 ovarian; 97.3% in the assay with OVCAR-4 ovarian; 103% in the assay on SK-OV-3 ovarian. Further, the growth was 107% in the assay with IGROV1 ovarian, 104% with OVCAR-3 ovarian, 101% in the assay with HS 578T breast and 101% with NCI/ADR-RES ovarian.

Regarding `COc1cc(C2C=C(c3ccc(Cl)cc3)N=C3SC(C)=CN32)cc(OC)c1OC` (stereo not given), the growth in the assay on SR leukemia was 9.45% (active); in the assay with RPMI-8226 leukemia it was 47.5%; in the assay with OVCAR-8 ovarian, 93.6%; with OVCAR-5 ovarian, 85.2%; in the assay on OVCAR-4 ovarian it was 77.4%; in the assay with SK-OV-3 ovarian, 118%. The growth is 96.6% with IGROV1 ovarian, 103% with OVCAR-3 ovarian, 101% in the assay with HS 578T breast and 97.6% with NCI/ADR-RES ovarian.

For the compound `NC(=O)C12C(=O)NC(=O)C1(C(=O)O)C21CCCC1` (stereo not given), the growth was 106% in the assay with SR leukemia; 94.6% in the assay with RPMI-8226 leukemia; 104% with OVCAR-8 ovarian; 110% with OVCAR-5 ovarian; 104% in the assay with OVCAR-4 ovarian; 116% in the assay on SK-OV-3 ovarian. For the same compound, the growth in the assay with IGROV1 ovarian is 106%; with OVCAR-3 ovarian, 116%; in the assay on HS 578T breast it was 107%; with NCI/ADR-RES ovarian it was 114%.

With `Cc1ccc(C2C=C(c3ccc(Cl)cc3)N=C3SC=CN32)c(Br)c1` (stereo not given), the growth in the assay on SR leukemia is 0.074% (active); with RPMI-8226 leukemia, -0.582% (active); in the assay on OVCAR-8 ovarian, 80%; in the assay on OVCAR-5 ovarian, 92.8%; in the assay on OVCAR-4 ovarian, 67.4%; in the assay on SK-OV-3 ovarian, 101%. The growth with IGROV1 ovarian was 75.7%; with OVCAR-3 ovarian it was 87.1%; in the assay with HS 578T breast, 94.1%; in the assay on NCI/ADR-RES ovarian it was 85.6%.

Take `CCCCCCCCCCCC(c1ccccc1)N(C)C` (stereo not given): the growth in the assay with SR leukemia was 77%; in the assay on RPMI-8226 leukemia, 83.5%; in the assay on OVCAR-8 ovarian, 97.7%; in the assay on OVCAR-5 ovarian it was 99.2%; in the assay with OVCAR-4 ovarian, 84.7%; in the assay on SK-OV-3 ovarian it was 108%. Further, the growth with IGROV1 ovarian was 96.1%; in the assay with OVCAR-3 ovarian, 106%; with HS 578T breast it was 93.3%; with NCI/ADR-RES ovarian, 96.1%.

As to `COc1cc(N=C2C(=O)N(Cc3ccccc3)c3ccccc32)cc(OC)c1OC`, the growth with SR leukemia is 74.5%; in the assay on RPMI-8226 leukemia, 38.4%; in the assay with OVCAR-8 ovarian it was 96.6%; in the assay on OVCAR-5 ovarian, 95%; in the assay with OVCAR-4 ovarian, 98.8%; with SK-OV-3 ovarian, 101%. Moreover, the growth in the assay with IGROV1 ovarian was 86%; in the assay on OVCAR-3 ovarian it was 84.4%; in the assay on HS 578T breast, 82.9%; in the assay with NCI/ADR-RES ovarian, 94.6%.

As to `O=C(CCCC(=O)N/N=C/c1cc(Cl)ccc1O)N/N=C\c1cc(Cl)ccc1O`, the growth with SR leukemia was 1.74% (active); in the assay with RPMI-8226 leukemia, 27.3%; with OVCAR-8 ovarian, 20.3%; in the assay on OVCAR-5 ovarian it was 67.4%; with OVCAR-4 ovarian it was 22.1%; in the assay on SK-OV-3 ovarian it was 13.9%. The growth is 31.2% in the assay with IGROV1 ovarian, 35.5% with OVCAR-3 ovarian, 68.4% with HS 578T breast and 14.1% with NCI/ADR-RES ovarian.

As to `O=S(=O)(O)C1(O)CCCCC1`, the growth with SR leukemia was 83.1%; in the assay on RPMI-8226 leukemia, 81.5%; in the assay on OVCAR-8 ovarian, 79.3%; with OVCAR-5 ovarian, 90.5%; in the assay on OVCAR-4 ovarian, 79.1%; with SK-OV-3 ovarian, 94.9%. The growth was 65.9% with IGROV1 ovarian, 103% with OVCAR-3 ovarian, 104% in the assay on HS 578T breast and 95.4% with NCI/ADR-RES ovarian.

Take `Cc1nc2scc(-c3ccc(Cl)cc3)n2c(=O)c1CCN1CCOCC1`: the growth with SR leukemia is 81.4%; in the assay on RPMI-8226 leukemia, 93.5%; with OVCAR-8 ovarian, 104%; with OVCAR-5 ovarian it was 116%; in the assay on OVCAR-4 ovarian, 95.1%; with SK-OV-3 ovarian, 94.1%. The growth with IGROV1 ovarian was 79.2%; in the assay with OVCAR-3 ovarian, 104%; in the assay on HS 578T breast, 106%; with NCI/ADR-RES ovarian, 108%.

Regarding `CCOC(=O)/C(C#N)=C(/C)C1CC1`, the growth with SR leukemia was 102%; with RPMI-8226 leukemia, 98.4%; with OVCAR-8 ovarian it was 107%; in the assay with OVCAR-5 ovarian it was 105%; in the assay on OVCAR-4 ovarian, 104%; in the assay on SK-OV-3 ovarian, 111%. For the same compound, the growth in the assay on IGROV1 ovarian was 121%; in the assay on OVCAR-3 ovarian it was 101%; with HS 578T breast, 107%; in the assay with NCI/ADR-RES ovarian, 111%.

`Fc1cc(-c2ncc(-c3cc(F)c(F)c(F)c3)c(NC3CCCCCC3)n2)cc(F)c1F`: the growth was 95.9% in the assay on SR leukemia; 96.3% with RPMI-8226 leukemia; 102% in the assay on OVCAR-8 ovarian; 110% in the assay on OVCAR-5 ovarian; 89.1% with OVCAR-4 ovarian; 115% with SK-OV-3 ovarian. Also, the growth is 110% in the assay on IGROV1 ovarian, 110% with OVCAR-3 ovarian, 102% in the assay on HS 578T breast and 106% in the assay on NCI/ADR-RES ovarian.

Consider `CC(=O)OC1Oc2ccccc2-c2oc(=O)c(-c3cc(=O)oc4cc(O)ccc34)cc21` (stereo not given), for which the growth in the assay on SR leukemia was 3.66% (active); in the assay with RPMI-8226 leukemia it was 46.7%; in the assay on OVCAR-8 ovarian it was 89.1%; with OVCAR-5 ovarian it was 75.8%; in the assay with OVCAR-4 ovarian, 77.2%; in the assay with SK-OV-3 ovarian, 83.3%. Also, the growth was 49.4% in the assay on IGROV1 ovarian, 63.8% in the assay on OVCAR-3 ovarian, 59.5% in the assay on HS 578T breast and 75.5% in the assay with NCI/ADR-RES ovarian.

In the case of `CC1=CSC2=NC(c3ccc(Cl)c(Cl)c3)=CC(c3ccc(Cl)cc3)N12` (stereo not given), the growth with SR leukemia is 0.606% (active); in the assay on RPMI-8226 leukemia, 82.3%; in the assay on OVCAR-8 ovarian it was 29.1%; in the assay on OVCAR-5 ovarian, 91.8%; in the assay with OVCAR-4 ovarian it was 62.5%; in the assay with SK-OV-3 ovarian, -19.9% (active). Also, the growth with IGROV1 ovarian is -52% (active); with OVCAR-3 ovarian, 18%; in the assay on HS 578T breast, -1.12% (active); with NCI/ADR-RES ovarian, 92.9%.
